# Source: ChEMBL document CHEMBL3988442, “University of Dundee, Small-Polar-MMV Screening Library” (2021)
# Molecular target: AMP-activated protein kinase, AMPK (Homo sapiens) (UniProt P54646+O43741+P54619+Q9UGJ0+Q9Y478+Q13131+Q9UGI9)
# Experiment: AMP-dependent Kinase enzyme assay. An in vitro enzyme assay that detects ADP turnover that is directly proportional to AMPK activity. This uses naive AMPK that is activated during the assay with MK-8722
# Assay type: functional
# Design: scale not given: direction of the effect not stated beside the values
# Settings: 30 µM
row,SMILES,Percent Effect [%]
1,COc1ccccc1CC(C)CC(=O)N(C)Cc1cc(C)on1 (stereo unspecified),3.99
2,CC1(C)Cc2nc(C(C)(C)C)ncc2C(NC(=O)CN)C1 (stereo unspecified),-5.88
3,CC(C)Cc1cc(CNC(=O)c2ccccc2C2CCNC2)no1 (stereo unspecified),3.3
4,Cc1cc(C(=O)NCCC(=O)N2CCCc3ccccc32)no1,-5.97
5,CCN(Cc1ccoc1)C(=O)Nc1ccccc1CN1CCOCC1,4.22
6,O=C(Cn1ccc(-c2ccccc2)n1)N1CCN(C(=O)C2CC2)CC1,-3.88
7,COc1ccccc1CN(Cc1nc(Cc2ccccc2)no1)C1CC1,12.8
8,O=C(O)CC(CC(=O)N(Cc1ccsc1)C1CC1)c1cccs1 (stereo unspecified),-2.55
9,NC1CCCc2c1cnn2-c1cc(F)cc(F)c1 (stereo unspecified),10.6
10,Cc1nc(CCN(C)C(=O)CN2CCCCCC2)no1,1.14
11,Cc1cc(NC(=O)CO)nn1-c1ccc(Cl)cc1Cl,-3.56
12,c1nc(N2CCCC2)cnc1C1CCNCC1,11.5
13,CN1CCN(CCOc2ccc(NC(=O)c3ccc[nH]3)cc2)CC1,6.53
14,CCn1cnnc1CNC(=O)N1CCOC(c2ccc(F)cc2)C1 (stereo unspecified),-5.45
15,CC(C)(C)c1nc(CC(=O)NCCC(=O)Nc2ccncc2)cs1,-4.57
16,CCCc1nc(NC2(COC)CCCC2)c2cnn(C)c2n1,7.33
17,CCc1oc(C(=O)N[C@@H]2c3ccccc3C[C@@H]2O)cc1CN1CCCC1,4.06
18,Cc1nsc(N2CCCN(C(=O)CCc3ccsc3)CC2)n1,-4.46
19,O=C(NCc1cccnc1N1CCCCC1)c1ccc2[nH]nnc2c1,-9.59
20,CN1CCN(c2ncc(CNCCCc3cccc(F)c3)cn2)CC1,4.72
21,CN(CCCOc1ccccc1Cl)C(=O)CN1CCNC1=O,10.2
